HT1080 IDH1KD tx: toxicity to HT-1080 IDH1 knockdown cells (counter line); HT-1080 IDH1 knockdown viability, ATP luminescence, 48 h; Potency, µM (doses to about 46.1 µM), for the others: top-dose activity, negative = toxicity, usual class: cytotoxic; 2% of 360,000 active; AID 686971;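 further: potency means the concentration at half of the fitted maximal effect; 0% = DMSO wells and -100% = cell-free medium wells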
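CellTiter-Glo luminescence after 48 h compound exposure at 37 degrees C of IDH1-knockdown HT-1080 cells in 5% FBS RPMI. %Activity scaled between DMSO wells and cell-free media wells, with curves fitted and assigned curve classes.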
IL1B secr inh: inflammasome signaling inhibition, IL-1 beta readout | THP-1 LPS/ATP IL-1B secretion, AlphaLISA, 16 h; stronger effect = lower value | activity change, % at 57.5 µM | 4.7% of 360,000 active; in the data active means activity change below about -50%; inconclusive means mostly about -30% to -49%
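THP-1 cells pretreated 1 hr with compounds (up to 57.5 uM final), then stimulated with LPS (250 ng/mL final) plus ATP (1.25 mM final); secreted IL-1B measured by AlphaLISA after 16 hr, decreased signal indicating inhibition.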
ALOX12 inh: blocks human arachidonate 12S-lipoxygenase; P18054; purified 12hLO, xylenol orange hydroperoxide absorbance; Potency, µM (highest dose often 108 µM), without a hit: at the highest dose activity change, negative = inhibition, actives largely listed as inhibitors; 1.1% of 580,000 active; AID 1671190; further: potency means the concentration at half of the fitted maximal effect
Target sequence (P18054 whole entry, looked up): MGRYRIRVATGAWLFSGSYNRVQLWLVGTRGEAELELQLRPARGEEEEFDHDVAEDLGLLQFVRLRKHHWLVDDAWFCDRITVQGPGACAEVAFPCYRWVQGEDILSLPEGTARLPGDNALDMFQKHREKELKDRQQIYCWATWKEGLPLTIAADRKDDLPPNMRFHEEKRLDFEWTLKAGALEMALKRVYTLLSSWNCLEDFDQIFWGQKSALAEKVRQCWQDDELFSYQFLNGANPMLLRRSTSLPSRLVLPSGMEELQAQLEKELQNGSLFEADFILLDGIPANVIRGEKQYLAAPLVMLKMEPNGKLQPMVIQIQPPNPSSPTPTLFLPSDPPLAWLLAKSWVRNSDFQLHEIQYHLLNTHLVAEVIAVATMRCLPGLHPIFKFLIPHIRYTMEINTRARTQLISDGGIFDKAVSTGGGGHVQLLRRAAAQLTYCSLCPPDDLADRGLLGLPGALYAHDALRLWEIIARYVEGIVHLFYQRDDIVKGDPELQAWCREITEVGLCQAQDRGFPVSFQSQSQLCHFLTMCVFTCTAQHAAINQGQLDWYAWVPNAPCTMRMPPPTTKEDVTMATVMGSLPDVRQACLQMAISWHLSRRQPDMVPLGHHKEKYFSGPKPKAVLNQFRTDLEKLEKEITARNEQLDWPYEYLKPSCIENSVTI
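Purified human 12hLO at 150 nM in 25 mM Hepes, 0.01% Triton X-100, pH 7.0, preincubated 15 min at room temperature with compound. Reaction started with 40 uM arachidonic acid, 30 min at room temperature. Hydroperoxide measured by Fe-xylenol orange, 573/405 nm absorbance ratio.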
TDP1 cell CPT: DT40-hTDP1 cell growth loss with CPT | chicken DT40 Tdp1-/-;hTDP1 cells + 20 nM CPT, ATP luminescence, 48 h | Potency, µM (highest dose often 46.2 µM), without a hit: top-dose activity change, negative = growth inhibition, actives largely listed as inhibitors | 12% of 420,000 active | AID 686979; further: potency means the concentration at half of the fitted maximal effect; nearly all actives have a fitted effect of over 55% in size
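Cell growth measured by CellTiter-Glo luminescence after a minimum 48 h, 37 C compound exposure with 20 nM CPT in Tdp1-knockout DT40 cells stably expressing hTDP1, seeded 400/well; qHTS titration format.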
TDP1 cell noCPT: qHTS for Inhibitors of human tyrosyl-DNA phosphodiesterase 1 (TDP1): qHTS in cells in absence of CPT. DT40 Tdp1-/- hTDP1 cells, no CPT, ATP luminescence, 48 h. Potency, µM (top dose mostly 46.2 µM), without a hit: at the top dose activity change, negative = growth inhibition, most hits filed as inhibitors. 15% of 420,000 active. AID 686978, 2013; further: potency means the concentration at half of the fitted maximal effect; nearly all actives have a fitted effect of over 55% in size
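Chicken DT40 Tdp1-/- cells stably complemented with human TDP1 were seeded at 400 cells/well with DMSO in place of 20 nM camptothecin. After compound pinning, cells grew at least 48 hr at 37 °C; viability read by CellTiter-Glo luminescence.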
HT1080-NT tox: kills 2HG-producing HT-1080-NT fibrosarcoma cells | HT-1080-NT fibrosarcoma viability, CellTiter-Glo ATP luminescence, 48 h | 1.6% of 360,000 active | AID 686970 | Potency, µM (series often up to 46.1 µM), for inactives: top-dose activity, negative = less viability, usual class: cytotoxic;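 further: NT is the 2HG producing partner of a matched IDH1 knockdown line; potency means the concentration at half of the fitted maximal effect; 0% = DMSO-treated cells and -100% = media-only wells without cells; nearly all actives have a fitted effect of over 55% in size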
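Compounds were tested in concentration-response format on HT-1080-NT cells for 48 hours at 37 degrees C. Cell viability came from CellTiter-Glo luminescence; curves were classified by r2, response magnitude and activity.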
An asterisk follows results filed as active; [ ] = another dose, or the depositor's remark. The entries come from a sample that favours hits as a whole. Unless noted, the call rests on the fitted dose curve; in most records, active means well fitted curve in the direction sought with a large enough effect; inconclusive means small, poorly fitted or top-dose-only effect, or another doubt; inactive means no such curve, though single readings can be large; an effect the other way counts as inactive or inconclusive. Unless noted, on the % scale 0 is the no-effect control and ±100 the full control effect.

`Cc1ccc(Cn2nnc3c2-c2ccccc2S(=O)(=O)N(C(C)(C)C)C3)cc1` gave ALOX12 inh 17.6%.
For C=CCSc1nnc(CNC(=O)c2ccc(Cl)cc2)n1CC the results were HT1080 IDH1KD tx 3.8%, IL1B secr inh -69.2*, ALOX12 inh -1.6%, TDP1 cell CPT 10.0%, TDP1 cell noCPT 4.0% and HT1080-NT tox -2.4%.
Screening COc1ccc(S(=O)(=O)N2CCCCCC2)cc1C(=O)N(C)Cc1ccc(OC)c(OC)c1OC returned HT1080 IDH1KD tx 9.3%, IL1B secr inh -14.7, ALOX12 inh 2.1%, TDP1 cell CPT inconclusive, TDP1 cell noCPT 23.1µM* and HT1080-NT tox -3.3%.
`CCOC(=O)c1cc(-c2ccc(OC)cc2)n(CCC(=O)NCCN2CCC(C)CC2)c1C` gave HT1080 IDH1KD tx -16.8%, IL1B secr inh inconclusive, ALOX12 inh -17.0%, TDP1 cell CPT inconclusive, TDP1 cell noCPT inconclusive and HT1080-NT tox -14.9%.
COc1ccc(CNC(=O)CCc2ncc(-c3c(F)cccc3F)o2)cc1 was read as ALOX12 inh -0.2%.
CCOC(=O)C1=NNC(C(=O)c2ccccc2)C1c1ccc(C)cc1 (stereo unspecified) was read as HT1080 IDH1KD tx 1.1%, IL1B secr inh 7.4, ALOX12 inh inconclusive, TDP1 cell CPT -15.2%, TDP1 cell noCPT -22.3% and HT1080-NT tox 9.6%.
For CCOC(=O)C1CCN(C(=O)CCc2c(C)nc3c(-c4ccc(F)cc4)c(C)nn3c2C)CC1 the results were HT1080 IDH1KD tx 9.6%, IL1B secr inh 9.0, ALOX12 inh 0.5%, TDP1 cell CPT 8.2µM*, TDP1 cell noCPT inconclusive and HT1080-NT tox -1.1%.
`CN(Cc1ccccc1)c1ncc(C=O)s1` gave HT1080 IDH1KD tx 0.7%, IL1B secr inh -20.3, ALOX12 inh -3.6%, TDP1 cell CPT -1.4%, TDP1 cell noCPT 13.6% and HT1080-NT tox -5.7%.
`CCCCn1nnnc1CSc1nnc(-c2cccnc2)n1-c1ccc(C)cc1C` gave ALOX12 inh -13.7%.
For CCCCOC(=O)n1c(=O)oc2cc(S(=O)(=O)N3CCCCC3)ccc21 the results were HT1080 IDH1KD tx -17.3%, IL1B secr inh 0.0, ALOX12 inh -15.8%, TDP1 cell CPT inconclusive, TDP1 cell noCPT inconclusive and HT1080-NT tox -10.7%.
For CC(C)(C)OC(=O)C[C@@H]1C/C=C\C[C@@H](CC(=O)N(CCO)Cc2ccccc2)C(=O)N[C@@H](c2ccccc2)COC1=O the results were HT1080 IDH1KD tx 1.2%, IL1B secr inh 0.0, ALOX12 inh -7.9%, TDP1 cell CPT inconclusive, TDP1 cell noCPT 23.1µM* and HT1080-NT tox -2.3%.
For COc1ccc(OC)c(NC(=O)c2cc(-c3ccc(Cl)s3)nc3ccccc23)c1 the results were ALOX12 inh -16.1%, TDP1 cell CPT -27.5% and TDP1 cell noCPT 14.6µM*.
`COC(=O)[C@@]1(Cc2ccc(OC)cc2)[C@@H]2[C@@H](CC(=O)[C@H]2CC(=O)C(=O)N(C)C)CN1C(=O)c1ccccc1` gave HT1080 IDH1KD tx -0.5%, IL1B secr inh -21.2, ALOX12 inh 0.6%, TDP1 cell CPT 23.1µM*, TDP1 cell noCPT inconclusive and HT1080-NT tox 1.1%.
Cc1cc(C)c(NC(=O)c2cc(S(=O)(=O)N3CCC4(CC3)OCCO4)ccc2F)c(C)c1 was read as ALOX12 inh -2.9%, TDP1 cell CPT -21.7% and TDP1 cell noCPT inconclusive.
Screening COc1ccc2[nH]cc(CCNC(=O)C[C@H]3NC(=O)c4ccccc4NC3=O)c2c1 returned ALOX12 inh 3.2%.
For Cc1ccc(C)c(NC(=O)N2CCC(N3CCN(Cc4ccccn4)C(=O)C3=O)CC2)c1 the results were ALOX12 inh 8.5%.
O=C(Nc1cccc(Cl)c1)C1CCCN(c2ncnc3c2nc2n3CCCCC2)C1 (stereo unspecified) was read as ALOX12 inh inconclusive, TDP1 cell CPT 5.17µM* and TDP1 cell noCPT inconclusive.
